A number with no mark means an inactive call.
Test system: Plasmodium falciparum NF54/iGP1_RE9H ulg8 stage V gametocytes
Assay: gametocyte viability (luciferase signal relative to DMSO control) (% of DMSO control); higher = less gametocytocidal activity, active = 50 or less
Conditions: exposure time: 72 h
Method in brief: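 Gametocyte viability is reported relative to the average of DMSO vehicle wells on the same plate. The assay used day-12 stage V NF54/iGP1_RE9Hulg8 gametocytes at ~2.5% gametocytemia and 3% hematocrit, in 0.5% Albumax II medium, added to 96-well plates of compounds spotted in nanolitre volumes for final 10 µM or 1 µM, one well each. After 72 h at 37 °C, 90 µl was mixed with 10 µl D-luciferin (30 mg/ml), and luminescence was recorded with an IVIS Lumina II.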

Row | Compound | gametocyte viability (concentration: 1 µM) | gametocyte viability (concentration: 10 µM)
1 | CNC(=O)c1cc(COc2nnc(Nc3ccc(Cl)cc3)c3ccoc23)ccn1 [Telatinib (BAY 57-9352)] | 115 | 115
2 | O=C(NOC[C@H](O)CO)c1ccc(F)c(F)c1Nc1ccc(I)cc1F | 114 | 110
3 | Nc1nc(Nc2ccc(S(N)(=O)=O)cc2)nn1C(=O)c1c(F)cccc1F | 101 | 85.9
4 | O=c1c(-c2ccc(O)cc2)coc2cc(O)ccc12 [Daidzein] | 116 | 109
5 | S=C(NCc1ccc2c(c1)OCO2)N1CCN(c2ncnc3c2oc2ccccc23)CC1 [Amuvatinib (MP-470)] | 98.1 | 110
6 | Cc1csc(-c2nnc(Nc3ccc(Oc4ncccc4-c4ccnc(N)n4)cc3)c3ccccc23)c1 | 103 | 112
7 | FC(F)c1nc2ccccc2n1-c1nc(N2CCOCC2)nc(N2CCOCC2)n1 | 98.5 | 108
8 | CC(C)(C)c1cc(NC(=O)Nc2ccc(-c3cn4c(n3)sc3cc(OCCN5CCOCC5)ccc34)cc2)no1 [Quizartinib (AC220)] | 97.7 | 85.9
9 | O=C(c1ccc(/C=C/c2n[nH]c3ccccc23)cc1)N1CCNCC1 | 104 | 93.7
10 | N#CC(=Cc1ccc(O)c(O)c1)C(=O)NCc1ccccc1 | 95.7 | 101
11 | CCC[C@H](NC(=O)/C(C#N)=C/c1cccc(Br)n1)c1ccccc1 | 114 | 106
